# This is one part of a sample in which hits are shown more often than they occur.
# MLL CXXC-DNA inh: inhibitors of human MLL CXXC domain-DNA interaction | 290,000 tested, 0.037% active | Potency, µM (top dose mostly 115 µM), for inactives: at the top dose activity change, negative = inhibition, most hits filed as inhibitors | Q03164 | MLL-CXXC / FITC-HOXA9 DNA fluorescence polarization | AID 2662; active means well fitted inhibition curve with a large enough effect in the polarisation, with a control signal flat, not every such curve was filed as active; inconclusive means small, poorly fitted or top-dose-only effect, or effect the other way, or a change in a side signal; inactive means no such curve, though single readings can be large or run the other way; the % refers to the polarisation; further: potency means the concentration at half of the fitted maximal effect
#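 Fluorescence polarization: 7 uM MLL-CXXC (stock) preincubated 5 min with compounds, then 50 nM fluorescein-HOX-A9 DNA (stock) added; 30 min ambient. Buffer 50 mM Tris-HCl pH 7.5, 50 mM NaCl, 1 mM DTT, 0.05% BSA.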
# ClpP mod: qHTS Assay for Activators of ClpP. ATP-dependent Clp protease proteolytic subunit (Bacillus subtilis (strain 168)), P80244. purified B. subtilis ClpP, FRET peptide cleavage, 20 min. Potency, µM (top dose mostly 57.5 µM), for the others: at the top dose activity change, negative = active. 340,000 tested, 1.9% active; active means well fitted falling curve with a large enough effect; inconclusive means small, poorly fitted or top-dose-only effect; inactive means no such curve, though single readings can be large or run the other way; further: potency means the concentration at half of the fitted maximal effect; the source files actives as falling curves though it sought activators and does not explain the sign; nearly all actives have a fitted effect of over 65% in size
# Target sequence (P80244 whole entry, looked up): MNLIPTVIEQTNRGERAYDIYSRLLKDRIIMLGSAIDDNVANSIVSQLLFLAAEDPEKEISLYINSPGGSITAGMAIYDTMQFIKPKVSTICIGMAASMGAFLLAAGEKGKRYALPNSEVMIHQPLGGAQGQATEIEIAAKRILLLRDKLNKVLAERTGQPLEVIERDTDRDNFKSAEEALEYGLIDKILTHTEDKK
#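 Buffer: 100 mM Tris/HCl pH8, 100 mM KCl, 0.05% low protease BSA, 2.5% glycerol, 0.01% Tween-20. ClpP 10 microg/mL final; 20 min RT; delta FRET normalized to ADEP and DMSO controls.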
# p53 reactivation: mutant p53 re-activation in reporter cells; H1299 p53-A138V BP100-luciferase reporter, luminescence, 24 h; Potency, µM (highest dose often 92.2 µM), without a hit: at the top dose activity change, positive = activation, usual class: activators; 320,000 tested, 0.063% active; active means well fitted activation curve with a large enough effect; inconclusive means small, poorly fitted or top-dose-only effect; inactive means no such curve, though single readings can be large or run the other way; further: potency means the concentration at half of the fitted maximal effect; % of control where 0% means no effect; nearly all actives have a fitted effect of over 45% in size
#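 p53-null H1299 cells stably carrying temperature-sensitive p53-A138V and a BP100-luciferase reporter were pinned with compounds (4-point, 1:5 series) and held 24 hrs at 37 deg C. Luminescence was read 10 min after detection reagent.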
# Menin MLL FP TR: menin-MLL binding inhibition, Texas Red mutant peptide; O00255; Menin + Texas Red MLL mutant peptide, fluorescence polarization; Potency, µM (titrated, usually from 61.6 µM), for inactives: top-dose FP activity change, negative = inhibition, hits mostly inhibitors; 270,000 tested, 0.23% active; active means well fitted inhibition curve with a large enough effect in the polarisation, with a control signal flat, not every such curve was filed as active; inconclusive means small, poorly fitted or top-dose-only effect, or effect the other way, or a change in a side signal; inactive means no such curve, though single readings can be large or run the other way; the % refers to the polarisation; further: potency means the concentration at half of the fitted maximal effect; % of control where 0% means no effect
# Menin MLL FP FL: menin-MLL binding inhibition, fluorescein peptide; 290,000 tested, under 10 active; Fluorescence polarization, fluorescein-MLL peptide displacement from menin; FP activity change, % at 61.4 µM; active means well fitted curve in the direction sought with a large enough effect in the polarisation, not every such curve was filed as active; inconclusive means small, poorly fitted or top-dose-only effect, or effect the other way, or a change in a side signal; inactive means no such curve, though single readings can be large or run the other way; the % refers to the polarisation; further: % of control where 0% means no effect
# Numbers without * were called inactive; ? = inconclusive; / = no result given; [ ] = another dose, or the depositor's remark.
SMILES,MLL CXXC-DNA inh,ClpP mod,p53 reactivation,Menin MLL FP TR,Menin MLL FP FL
O=C(NC1CCCCC1)C(c1ccccc1F)n1c(=O)c(-c2cc3ccccc3[nH]2)nc2ccccc21 (stereo not given),/,4.1%,/,/,/
O.O.[Mn].[Mn].[Mn].[OH-].[OH-],/,/,/,-2.3%,1.2
CSc1cccc(NC(=O)Cn2c3ncccc3c(=O)n2-c2ccc(C)cc2)c1,/,25.1µM*,/,/,/
CCOc1ccc(-c2nc(C#N)c(NCC(C)C)o2)cc1,-2.7%,39.8µM*,-3.4%,-0.3%,-1.2
COc1cccc(-c2cc3c(-n4cccc4)ncnc3o2)c1,2.3%,14.1µM*,8.3%,12.1%,3.6
Nc1ccc2nc(-c3ccccc3)[nH]c2c1,2.9%,?,8.5%,21.2%,2.6
NC(=O)C1CCN(C(=O)c2cccc(S(=O)(=O)N3CCc4ccccc4C3)c2)CC1,9.6%,/,-1.5%,-2.1%,-3.2
Cc1cc2n(n1)C(c1sccc1C)Nc1ccccc1-2 (stereo not given),-0.6%,17.8µM*,-0.6%,10.8%,-0.1
COc1ccc(-c2ccc(C(=O)Nc3ccc(OC)nc3)c3occc23)c(C)c1,/,35.5µM*,/,/,/
COC(=O)C1=C(C)NC2=C(C(=O)CC(C)(C)C2)C1c1ccccn1 (stereo not given),-3.0%,28.2µM*,-6.5%,23.9%,1.5
CCc1ccccc1N(C)C(=O)c1cc2c(=O)oc3ccccc3c2s1,/,0.4%,/,/,/
CCOc1ccc(-n2cc(-c3ccccc3)c3c(SC(C)C(=O)OC)ncnc32)cc1 (stereo not given),-2.8%,?,-14.2%,-4.7%,1.5
O=C(c1ccc(S(=O)(=O)N2CCCC2)cc1)N1CCC(CN2C(=O)c3cccc4cccc(c34)C2=O)CC1,-2.8%,/,-4.0%,/,1.3
COC(=O)c1cccc(NC(=S)N2CCN(C)CC2)c1,1.3%,12.6µM*,4.9%,1.5%,9.4
Cc1ccc(-c2cnc(NCc3c(F)cccc3Cl)n2C)cc1,/,-25.9%,/,/,/
c1ccc(Nc2cccc3ccccc23)cc1,/,3.8%,11.0%,/,/
COc1cccc(-c2nc3ccccc3s2)c1,-3.8%,28.2µM*,?,0.1%,-0.3
CC1(C)C=C(c2ccc(C=O)s2)CC(C)(C)N1C=O,10.6%,22.4µM*,-2.8%,-9.8%,6.5
COc1ccc(-c2ccc(NS(=O)(=O)c3ccc(OC)c(OC)c3)cc2)nn1,/,-0.9%,/,/,/
CCOC(=O)c1c(NC(=O)c2c(-c3ccccc3)noc2C)sc(C)c1-c1ccccc1,-2.3%,14.1µM*,8.2%,-0.2%,5.7
O=Cc1ccc(O)cc1,/,2.0%,/,/,/
CC(=O)Nc1ccc(/C=C/c2sc3ccccc3[n+]2CCCCI)cc1,/,2.3%,/,/,/
Cc1cc(C)n2cc(CSc3nnnn3C)nc2n1,5.6%,25.1µM*,8.7%,-7.2%,-4.9
COc1ccc(-c2c(C)c3ccc(O)c(CN4CCC(C)CC4)c3oc2=O)cc1OC,/,4.1%,/,/,/
Cc1ccc(Cl)cc1N1CCN(C(=O)Cn2c(-c3cccs3)cc3cc(F)ccc32)CC1,/,8.91µM*,/,/,/
SMILES,MLL CXXC-DNA inh,ClpP mod,p53 reactivation,Menin MLL FP TR,Menin MLL FP FL
COc1ccccc1-c1nnc(SC2CCc3ccccc3NC2=O)s1 (stereo not given),-0.6%,22.4µM*,3.8%,0.7%,0.7
COc1ccccc1N(C)c1cc2c(c3c1ccn3C)C1CCC2C1 (stereo not given),/,31.6µM*,/,/,/
O=c1cc(/C=C/c2ccccc2)oc2c1ccc1ccccc12,15.8%,28.2µM*,-1.8%,14.9%,2.0
CC(C)c1ccc(NC(=O)c2cn(C3CCCCC3)c(=O)c3c2c2ccccc2n3C)cc1,/,25.1µM*,/,/,/
COc1cccc(-c2nn(-c3ccccc3)cc2CO)c1,3.7%,0.1%,/,23.5%,-0.6
COc1ccccc1CNc1nccn(-c2ccccc2)c1=O,/,-11.6%,/,/,/
CC1CCN(S(=O)(=O)c2cccc(-c3cn4cc(Cl)ccc4n3)c2)CC1,5.3%,35.5µM*,12.0%,-0.6%,0.5
O=C1c2ccccc2NC(c2ccc(Cl)cc2Cl)N1Cc1ccccc1 (stereo not given),-10.4%,31.6µM*,4.0%,3.4%,1.2
CN1CCc2c1nc1ccccc1c2NC(=O)CN1CCCC1,-6.9%,/,7.7%,-6.4%,2.6
Cc1cc(C)c2c(N)c3ccccc3nc2n1,-17.6%,65.4%,28.4%,-27.9%,0.6
O=C(Nc1ccccn1)c1ccc(Br)c(S(=O)(=O)N2CCCCC2)c1,-10.6%,12.6µM*,-4.6%,4.4%,5.7
O=C(NC(NC(=S)Nc1ccc(F)c([N+](=O)[O-])c1)C(Cl)(Cl)Cl)C(c1ccccc1)c1ccccc1 (stereo not given),/,/,/,?,-1.9
COc1ccc(OC)c2sc(NC(=O)C3=COCCO3)nc12,0.1%,3.9%,0.9%,1.7%[11.7 µM],-0.8
COc1c2ccoc2nc2c(OC)cccc12,-1.4%,15.8µM*,5.9%,-4.4%,-1.9
C=CCn1c(SCC(=O)c2[nH]c(C)c(C(C)=O)c2C)nnc1-c1ccncc1,9.0%,31.6µM*,-3.4%,/,15.4
c1ccc(CNc2ncnc3nc(N4CCOCC4)[nH]c23)cc1,/,1.9%,/,/,/
COc1ccc(OC)c(C2C3CN(C(C)C)CC=C3C(C#N)=C(N)C2(C#N)C#N)c1 (stereo not given),-11.0%,-6.5%,-4.1%,-5.5%,?
Cc1ccc2[nH]c(=O)c(CN(CCO)C(=O)N(C)C)cc2c1,/,28.2µM*,/,/,/
CCNC(=S)NN=C1CCC(C(C)(C)C)CC1 (stereo not given),-16.5%,28.2µM*,-1.8%,-1.3%,-2.0
